From the supplement of paper PMC10681739
The full ranking holds about 2,700 sequences; the median of “arbitrary fluorescence units” is about 4,100, and the highest 2% start at about 54,000. For the sample, the highest values were picked, then their nearest neighbours and some sequences at random.

target: T1, ETS1 (UniProt P14921); test: ETS1 binding intensity (PBM fluorescence) (arbitrary fluorescence units); higher = stronger binding; settings: ETS1 concentration 10 nM
T1 sequence: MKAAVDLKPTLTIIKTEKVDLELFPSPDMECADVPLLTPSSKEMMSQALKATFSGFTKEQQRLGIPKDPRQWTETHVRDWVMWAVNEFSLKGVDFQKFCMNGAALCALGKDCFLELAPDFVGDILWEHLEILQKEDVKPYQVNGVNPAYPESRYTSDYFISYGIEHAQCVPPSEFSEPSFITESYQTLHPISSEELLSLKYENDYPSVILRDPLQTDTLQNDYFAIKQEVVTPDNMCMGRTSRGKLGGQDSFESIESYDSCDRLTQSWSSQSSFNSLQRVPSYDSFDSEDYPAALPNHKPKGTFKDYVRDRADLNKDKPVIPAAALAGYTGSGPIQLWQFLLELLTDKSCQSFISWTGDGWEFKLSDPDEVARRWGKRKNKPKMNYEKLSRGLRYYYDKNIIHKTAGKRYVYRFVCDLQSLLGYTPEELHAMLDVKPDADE
Procedure: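 gcPBM on wild-type 36-bp genomic probes with two neighbouring ETS1 sites (4-24 bp apart). Recombinant human ETS1 (10 nM) was detected with anti-ETS1 antibody fluorescence. Values are medians over 3 replicate spots. The probes sit in constant array flanks that are not printed.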

| Sequence | ETS1 binding intensity |
| --- | --- |
| CTCTAGGTCTAACATCCCTCGGAAGTTCGTGCAGCG | 175 |
| ATCACCAGCCTTCCTGTGGGACCGGAAAGGCAGTAG | 2720 |
| CCCTCCCCTTCCTGCCTGCCCTTCTTCCGGGGCACC | 8020 |
| GGGGCCGGAAGCTTTCGGATAACAACTTCCGCTCGG | 20100 |
| AAGACTTCTACTTCCGGAGACTTCCTCATGCCATGC | 33400 |
| CGGGACAGGAAGTGTGGACAGGCTCCTTCCTGTTTG | 15000 |
| CTGATAGGGGAAGTGGGAGTTGACAGGATGGTTTAA | 424 |
| CTTAGTTTCCTCTGGCGATGCTAAAGAGGAAGTTAC | 2440 |
| CCCAGCGAGAGGTTTCCTCTTCCGGCACCTGACCCC | 4930 |
| CACCCATTTTCACTTCCGCTTCCGGTTGTCACAGGC | 26500 |
| GCCTCACTTCCTGTGTTCAAGTGACAGGATGTGACA | 70700 |
| GCGCCACTTCCGGCAGCGAAGTCACTTCCGCGGAGG | 57600 |
| CGCCCCTGGGGCTTCCGCGGCGGAAGCCTAGCGTCC | 824 |
| TAGTCCTGAAACTTCCTCTGCTTCCTCCTCCTGCCC | 2700 |
| ACGACGCAGCCACTTCCGATTCCGGTCGGAGCACCG | 8910 |
| CTTCCACATCTTCCTGCAGAGCATCCTGTCTGTGCA | 4230 |
| CAGGCCGGAAGTACGTGAGAGGAGACTTCCGGCCAC | 31200 |
| TTCCGACCGGAAGTGAGAAGAGGAGGAAGTTGGCTG | 64200 |

| Sequence | ETS1 binding intensity |
| --- | --- |
| AGCATTCCACTTCCTGTCTTGATTCCTGTATTAGAG | 62700 |
| CCCACTTCCTGCCTCACCCTGAAGATCTTCCGGGCA | 56900 |
| CCTCAGGATGGCATCAGCCTGTGACCACTTCCTGTG | 2200 |
| CACGGTGATTTCCTGTAAACAACAGGAAATGTACAG | 22700 |
| CGCTGAACTTCCCGAGCTCGGGGTGGGATGTGGCCG | 734 |
| GTTACTTCCTCTCCCCAGGTCTCTCGGTTTCCTCAT | 23600 |
| GAGGCGGGACTTCCTACAGCACTTCCGGCCAGAGCC | 26500 |
| TGAGCGCCGTGCCTTCCGGGTTCCGCCCTCCTGGGT | 1430 |
| TCCTGCCTCAGGATGCCGGGGGAGGAAGAGGAGCGG | 258 |
| ATCTCACCTTCCTGGTGTCTGGGCTTCCGCAGCTTC | 662 |
| GACGGACACCCGTTTCCGCTTCCGGGTCACGCTTCT | 20900 |
| GGCTGGGGCGGATGCCGGGGCTGTTCCGGGCCCTCC | 1230 |
| TTCTTCACAAGCGGATGTCACTTCCTGCCTGTGACA | 17200 |
| TATTCAAAGCCCACTTCCTTCCTGTAGCATTCATTC | 6220 |
| CCGGCACTTCCGGCAGGCCAGGGCACTTCCGGGACC | 58000 |
| TGTGATGTTTCCTCTTGCTGTGGTTTCCTGTCATGG | 4090 |
| GGCTTCAGGATGCATTGACAATTAAAGGAAGTCAGA | 275 |
